The results in this text go back to PubChem BioAssay AID1688 (National Center for Advancing Translational Sciences (NCATS), 2009).

Molecules are shown by their SMILES. Screen size: about 220,000 compounds; about 2,400 (1.1%) were called active. About 7% were inconclusive and are not listed. The list comes from a sample in which actives are over-represented; it also holds similar structures and randomly drawn compounds. Unmarked numbers belong to inactive results. Calls come from the whole dose curve; as a rule, active = well fitted inhibition curve with a large enough effect; inconclusive = small, poorly fitted or top-dose-only effect, or effect the other way; inactive = no such curve, though single readings can be large or run the other way.
% is set by controls: 0 for no effect and ±100 for the full control effect; potency is the fitted concentration of half-maximal effect.

The experiment is described as follows: qHTS Multiplex Assay to Identify Dual Action Probes in a Cell Model of Huntington: Aggregate Formation (GFP). Note: nearly all actives have a fitted effect of over 60% in size. Particulars: PC12 HttQ103-GFP aggregates, Acumen cytometry, 40 h; series mostly up to 9.22 µM; activity change, negative = inhibition: at the top concentration. In outline: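 Using laser scanning cytometry, GFP-positive aggregates were counted after lysis of PC12 cells induced with 100 nM tebufenozide to express HTT exon 1 Q103–GFP. Compounds were tested in titration.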
In general terms: In qHTS, concentration-response curves come from the screen itself.
As to `O=C1C2C3C=CC(C3)C2C(=O)N1c1ccc(S(=O)(=O)Nc2nccs2)cc1` (stereo unspecified), the “activity change, negative = inhibition” value is 28.1%.

As to `Cc1ccc(Cn2c(SCC(=O)N/N=C/c3ccccc3OCC(=O)O)nc3ccccc32)cc1`, the “activity change, negative = inhibition” value is 17.6%.

`O=C(O)c1ccc(NC(=O)C2CCCCC2)cc1`: the “activity change, negative = inhibition” value was 8.31% [at 46.1 µM].

Take `CCOC(=O)c1cc(NC(=O)c2cccnc2)cc(C(=O)OCC)c1`: the “activity change, negative = inhibition” value is 2.09% [at 46.1 µM].

As to `O=C(Nc1ccc(N2CCN(C(=O)c3ccccc3)CC2)c(Cl)c1)c1ncn[nH]1`, the “activity change, negative = inhibition” value is -29.1%.

Consider `COC(=O)c1cccc(NS(C)(=O)=O)c1`, for which the “activity change, negative = inhibition” value is 4.68%.

Turning to `O=C(CNC(=O)OCc1ccccc1)Oc1cc2oc(=O)cc(-c3ccccc3)c2cc1Cl`, the Potency was 7.08 µM (active).

In the case of `CC(C)Cc1ccc(S(=O)(=O)N2CCN(C(=O)c3ccco3)CC2)cc1`, the Potency is 10 µM (active).

As for `Cc1ncn2cc(-c3ccc(Cl)cc3Cl)[nH]c(=O)c12`, the “activity change, negative = inhibition” value is -41.8%.

`Cc1cc(CO)nn1-c1ccc([N+](=O)[O-])cc1`: the “activity change, negative = inhibition” value was 9.64%.

As for `COc1ccc(Cc2cc(-c3ccc(F)cc3)n[nH]c2=O)cc1`, the “activity change, negative = inhibition” value is -2.71%.

Take `CC(C)(C)OC(=O)NCCCCCC(=O)N/N=C/c1coc2ccccc2c1=O`: the “activity change, negative = inhibition” value was -27.8%.

Turning to `CCn1c2ccccc2c2cc(NC(=O)CNC)ccc21`, the “activity change, negative = inhibition” value is -17.5%.

As for `O=P(O)(CN1CCCCCC1)C1Cc2ccccc2C1`, the “activity change, negative = inhibition” value is -5.67%.

For `O=C(NCCCn1ccnc1)C(=O)NCC1OCCN1S(=O)(=O)c1cc(F)ccc1F` (stereo unspecified), the “activity change, negative = inhibition” value was 8.85%.

In the case of `O=C(N/N=C/c1ccccn1)c1cccnc1`, the “activity change, negative = inhibition” value is -3.79%.

In the case of `O=C(Nc1cccc(Cl)c1)Nc1ccccc1NS(=O)(=O)c1cccs1`, the Potency was 11.2 µM (active).

Take `c1ccc(Cc2cc[n+](Cc3ccccc3)cc2)cc1`: the “activity change, negative = inhibition” value was -10.7%.

Regarding `CC(C)=NN1C(=O)c2ccccc2NC1(C)C`, the “activity change, negative = inhibition” value is 8.6%.

In the case of `O=C(c1ccco1)N1CCN(CCOc2ccccc2)CC1`, the “activity change, negative = inhibition” value was 12.3%.

Turning to `COc1ccc2c(c1)OC(O)(C(F)(F)C(F)F)CC2=O` (stereo unspecified), the Potency was 20 µM (active).

On to `O=C(CS(=O)(=O)c1ccc(C(F)(F)F)cn1)NNC(=O)c1ccccc1`, for which the “activity change, negative = inhibition” value is -20.9%.

As to `Cn1c(=O)c2c(nc(OCc3cccnc3)n2Cc2ccccc2)n(C)c1=O`, the Potency was 12.6 µM (active).

As for `Cc1cc(Nc2ccc(Cl)cc2)nc(N2CCOCC2)n1`, the “activity change, negative = inhibition” value is -1.57%.

On to `CCCc1nc2oc3c(=O)[nH]cnc3c2c2c1COC(C)(C)C2`, for which the “activity change, negative = inhibition” value is 9.46%.

Take `CCOC(=O)N1CCN(C(=O)c2ccc(S(=O)(=O)c3ccc(C)cc3)c(NC(C)=O)c2)CC1`: the “activity change, negative = inhibition” value was 10.1% [at 46.1 µM].

As for `O=C(O)c1cccnc1Sc1ncnc2sc3c(c12)CCC3`, the “activity change, negative = inhibition” value is -1.62%.

For `Nc1ccc(C(=O)Nc2ccccc2N)cc1`, the “activity change, negative = inhibition” value was 2.49% [at 46.1 µM].

Consider `CCN(CC(=O)Nc1ccc(S(=O)(=O)N2CCCC2)cc1)CC(=O)Nc1cccc(OC)c1`, for which the “activity change, negative = inhibition” value was -1.97%.

With `COC(=O)c1cc(NC(=O)c2cccnc2)ccc1N1CCOCC1`, the “activity change, negative = inhibition” value is 1.39%.

`O=C(Cc1ccc(Cl)c(Cl)c1)Nc1ccc(SC(F)F)cc1`: the Potency was 12.6 µM (active).

Take `CCc1c(C)nc2c(-c3ccccc3)c(C)nn2c1Nc1ccc(NC(C)=O)cc1`: the “activity change, negative = inhibition” value is 13.2%.

As for `Cc1ccc2c(c1)c1ncn(Cc3ccc(F)cc3)c(=O)c1n2C`, the “activity change, negative = inhibition” value was -13.6%.

In the case of `OCC(CO)(CO)NCc1ccc(-c2ccccc2)cc1`, the Potency was 11.2 µM (active).

Regarding `COC(=O)C(C)Sc1nc2c(c(=O)n(C)c(=O)n2C)n1Cc1cccc(C)c1` (stereo unspecified), the Potency was 28.2 µM (active).

With `COc1ccc2c(c1)SC(C)CC2=O` (stereo unspecified), the “activity change, negative = inhibition” value is 16.9% [at 46.1 µM].

`CN(c1ccccc1)S(=O)(=O)c1cc(C(=O)OCC(=O)N2CCN(C(=O)c3ccco3)CC2)ccc1Cl`: the “activity change, negative = inhibition” value is 2.29% [at 46.1 µM].

`CCOC(=O)C1CCN(c2ncnc3c2oc2ccc(Br)cc23)CC1`: the “activity change, negative = inhibition” value is 11.4% [at 46.1 µM].

Take `CSc1nc(C)cc(SC(C(C)=O)C(=O)Nc2ccccc2)n1` (stereo unspecified): the “activity change, negative = inhibition” value was -11.8% [at 46.1 µM].

Take `CN(C)c1ccc(/C=C/C(=O)c2ccc(O)cc2)cc1[N+](=O)[O-]`: the “activity change, negative = inhibition” value was -9.72%.

With `O=C(NCCN1CCOCC1)c1ccc2c(c1)N(Cc1ccc(Cl)cc1)CCS2`, the “activity change, negative = inhibition” value was -10.9%.

With `Cc1ccc(N=Nc2c(C)[nH]n(-c3ccccc3)c2=O)cc1`, the “activity change, negative = inhibition” value was 0%.

As to `O=C(Nc1nc2ccc([N+](=O)[O-])cc2s1)c1ccncc1`, the “activity change, negative = inhibition” value was 16.4%.

For the molecule `CC1CCN(c2c(NCc3ccc(C(=O)NCc4ccccc4)cc3)c(=O)c2=O)CC1`, the “activity change, negative = inhibition” value was 3.19%.

With `O=C(Nc1cn(-c2ccccc2)nc1-c1ccccc1)c1ccccc1`, the “activity change, negative = inhibition” value was -21% [at 46.1 µM].

For `Cc1ccc(NC(=O)c2ccc(CSc3ncnc4nc[nH]c34)cc2)c(C)c1`, the “activity change, negative = inhibition” value is 12.5% [at 46.1 µM].

With `CN1/C(=C\C(=O)c2cccnc2Cl)C(C)(C)c2ccccc21`, the “activity change, negative = inhibition” value was -10.9% [at 46.1 µM].

For the molecule `COc1cccc(OC)c1CN(C)C(=O)c1cnccc1C(F)(F)F`, the “activity change, negative = inhibition” value is 0.946%.

As for `Cn1cc(S(=O)(=O)NC(c2ccccc2)c2ccccc2)c(=O)n(C)c1=O`, the “activity change, negative = inhibition” value was 25.8%.

As for `COc1ccc(Cc2nnc(N/N=C/c3ccccc3O)[nH]c2=O)cc1OC`, the Potency is 1.26 µM (active).

Consider `Cc1noc(C)c1C(=O)OCC(=O)/C=C1\N(C)c2ccccc2C1(C)C`, for which the “activity change, negative = inhibition” value is -17% [at 46.1 µM].

Regarding `O=C(CNC(=O)C(c1ccccc1)c1ccccc1)N/N=C\c1ccc2c(c1)OCO2`, the “activity change, negative = inhibition” value was 5.61% [at 46.1 µM].

As for `c1ccc2c(c1)OCC(CNc1ncnc3nc[nH]c13)O2` (stereo unspecified), the “activity change, negative = inhibition” value is -28.7% [at 46.1 µM].

Regarding `Cc1ccc(C(=O)O)cc1S(=O)(=O)NCC1CCCO1` (stereo unspecified), the Potency was 3.98 µM (active).

As to `Cc1ccc(N2C(=O)CN=C2Nc2nc(C)cc(C)n2)cc1`, the “activity change, negative = inhibition” value was 8.49%.

Consider `COc1ccc(Nc2nc(-c3ccccc3)cs2)cc1`, for which the “activity change, negative = inhibition” value is 15.7% [at 46.1 µM].
